# Test results from PubChem BioAssay AID485360 (National Center for Advancing Translational Sciences (NCATS), 2010).
# The campaign covered roughly 230,000 compounds. About 1,500 (0.65%) were called active. Not shown: some 3% with an inconclusive outcome. Only a selection was taken, and actives are over-represented in it overall. Values without a mark were called inactive. Calls follow the shape of the dose curve; as a rule, active = well fitted inhibition curve with a large enough effect; inconclusive = small, poorly fitted or top-dose-only effect; inactive = no such curve, though single readings can be large or run the other way.
# Biological target: Lethal(3)malignant brain tumor-like protein 1 (Homo sapiens) (UniProt Q9Y468)
# Experiment: qHTS Assay for the Inhibitors of L3MBTL1; also: nearly all actives have a fitted effect of over 60% in size
# Details: AlphaScreen L3MBTL1–H3K9me1 peptide binding; series mostly up to 57.1 µM; activity, negative = inhibition: at the top concentration
# Text: The histone code is comprised of many post-translational modifications that occur mainly in histone tail peptides. The identity and location of these marks are read by a variety of histone binding proteins that are emerging as important regulators of cellular differentiation and development and are increasingly being implicated in numerous disease states. Small molecule probes that disrupt the interaction between histone binding proteins and chromatin would enable a systematic chemical biology study of proteins that read the histone code and could potentially reveal new targets for drug discovery. However, no such small molecules are known. This dearth of quality molecular probes can largely be attributed to the novelty of the target class and the lack of screening assays. This proposal details the development of the first high-throughput screening assay for the discovery of inhibitors of methyl-lysine binding proteins and how it can be be used to initiate a full-scale discovery effort for antagonists of histone binding proteins. Specifically, this work focuses on an AlphaScreen(tm)-based HTS assay for Malignant Brain Tumor (MBT) domain-containing proteins, which bind to the lower methylation states of lysine residues present in histone tail peptides.
# To each well, 2 uL of L3MBTL1 protein (final 50 nM) and 1 uL biotinylated histone peptide monomethylated at Lys9 [b-AHA-H3(1-15)K9me1] (final 75 nM) was added using a nanoliter dispenser. Formation of a protein-peptide complex proceeded at room temperature for 30 min. A Kalypsys pin-tool was employed to transfer 23 nL of library compound solution in DMSO to each well. Cefsulodin, found in a pilot screen of the LOPAC library to be a weak inhibitor of L3MBTL1 binding, was used as an intraplate control with a 16-point titration in duplicate. Following a 30 min incubation of the protein-peptide complex with compounds at room temperature, a mixture of 40 ug/mL each streptavidin-coated donor and nickel chelate acceptor AlphaScreen beads (final 10 ug/mL) was added in a 1 uL dispense for a final volume of 4 uL. Plates were incubated, protected from the light for 30 min at room temperature. Microplates were then be read on an EnVision multilabel plate reader using the 1,536 plate HTS AlphaScreen aperture (excitation time 80 ms, measurement time 240 ms).
# % is scaled to controls: 0 for no effect and ±100 for the full control effect; potency is read from the fitted curve at half-maximal effect.
# Sequence of Lethal(3)malignant brain tumor-like protein 1 (Homo sapiens) (Q9Y468 whole entry, looked up): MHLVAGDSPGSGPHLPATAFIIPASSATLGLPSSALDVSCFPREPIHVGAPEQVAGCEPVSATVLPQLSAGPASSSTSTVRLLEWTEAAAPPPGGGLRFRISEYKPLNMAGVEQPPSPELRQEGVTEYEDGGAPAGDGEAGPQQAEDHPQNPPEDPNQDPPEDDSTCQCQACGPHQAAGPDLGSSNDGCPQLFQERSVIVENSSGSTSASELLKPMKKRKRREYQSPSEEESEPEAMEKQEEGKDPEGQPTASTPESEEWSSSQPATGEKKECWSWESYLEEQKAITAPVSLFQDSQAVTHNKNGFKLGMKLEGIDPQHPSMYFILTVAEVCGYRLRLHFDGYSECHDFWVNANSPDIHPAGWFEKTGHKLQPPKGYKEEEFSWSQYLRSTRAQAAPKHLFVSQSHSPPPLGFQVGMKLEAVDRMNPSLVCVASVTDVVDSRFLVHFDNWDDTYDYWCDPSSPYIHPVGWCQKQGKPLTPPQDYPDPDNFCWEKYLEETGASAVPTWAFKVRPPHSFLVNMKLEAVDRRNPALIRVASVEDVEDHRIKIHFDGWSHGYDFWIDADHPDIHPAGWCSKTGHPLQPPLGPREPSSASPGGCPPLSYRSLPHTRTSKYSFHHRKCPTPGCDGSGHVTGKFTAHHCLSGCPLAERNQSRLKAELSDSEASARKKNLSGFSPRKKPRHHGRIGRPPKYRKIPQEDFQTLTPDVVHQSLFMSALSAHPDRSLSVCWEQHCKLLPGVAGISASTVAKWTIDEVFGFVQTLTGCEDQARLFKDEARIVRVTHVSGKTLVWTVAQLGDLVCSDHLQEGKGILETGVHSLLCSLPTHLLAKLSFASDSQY
Compound,"activity, negative = inhibition [%]",Potency
Cc1ccc(-n2c(C)cc(/C=C3\C(=O)NC(=O)N(C)C3=O)c2C)cc1C,-20.4,
COc1ccc(-c2nn(CCC#N)cc2C(=O)Nc2ccc(C(C)=O)cc2)cc1,-7.02,
CCN(CC)c1ccc([N+](=O)[O-])c2cccnc12,,10 µM (active)
COC(=O)C1=C(c2ccc(F)cc2F)C[C@@H]2CC[C@H]1N2C(=O)NC1CC1,6.1,
COC(=O)C1=C(c2ccc(F)cc2OCc2ccccc2)C[C@@H]2CC[C@H]1N2C(=O)NCc1ccc(OC)c(OC)c1,-18.1,
COC(=O)C1=C(c2ccc(Cl)c(C(F)(F)F)c2)C[C@@H]2CC[C@H]1N2C(=O)NC1CC1,0.885,
Cn1cc(C(=O)OCC(=O)N2CCCC2)c2ccccc21,6.7,
Cc1nc2ccccc2c(=O)n1-c1ccc(Cl)cc1Cl,4.09,
O=C(OCC1O[C@@H](OC(=O)c2cc(O)c(O)c(O)c2)[C@@H](OC(=O)c2cc(O)c(O)c(O)c2)[C@@H](OC(=O)c2cc(O)c(O)c(O)c2)[C@@H]1OC(=O)c1cc(O)c(O)c(O)c1)c1cc(O)c(O)c(O)c1 (stereo not given in full),,0.178 µM (active)
Cc1ccccc1N1C(=O)NC(=O)/C(=C\c2cc(C)n(C)c2C)C1=O,-4.84,
O=C1NC(=O)N(c2ccc(F)cc2)C(=O)/C1=C/c1ccc2c(c1)CCCN2Cc1ccccc1,-2.39,
C[C@]12CCC3C(CC[C@H]4C[C@@H](O)CC[C@]34C)C1C[C@@H](O)[C@H]2O (stereo not given in full),2.44,
COCCNC(=O)CN1C2CCC1CC(O)(c1cccnc1)C2 (stereo not given),-0.317,
CN(C)CCN(CC1CCCN(Cc2ccccc2F)C1)C(=O)Cc1ccc(F)c(F)c1 (stereo not given),-3.82,
Cc1c(Oc2cc(NN3CCCCC3)c([N+](=O)[O-])cc2[N+](=O)[O-])cccc1[N+](=O)[O-],33,
Cc1c(C(=O)O)cccc1-n1c(C)cc(/C=C2\C(=O)NC(=O)N(c3ccc4c(c3)OCO4)C2=O)c1C,,14.1 µM (active)
Oc1ccc2c3c1OC1[C@H](O)CC[C@@]4(O)[C@@H](C2)N(CC2CC2)CC[C@]314 (stereo not given in full),,inactive
O=C(c1ccccc1[N+](=O)[O-])N1CCC2(CC1)OCCO2,4.07,
Cc1ccnc(-n2c(C)cc(/C=C3\C(=O)NC(=S)N(C)C3=O)c2C)c1,-11.1,
O=C(NC(=S)N1C[C@H]2C[C@H](C1)c1cccc(=O)n1C2)c1ccc(F)cc1,4.52,
O=c1[nH]c(O)c(C=Nc2cc(F)cc(F)c2)c(=O)[nH]1,2.62,
COc1cccc(N2C(=O)NC(=O)/C(=C\c3ccc([N+](=O)[O-])s3)C2=O)c1,,20 µM (active)
CN(C)C(=O)Oc1ccc(NC(=O)N2CCOCC2)cc1,7.02,
COC(=O)[C@@H]1C(OC(=O)c2ccccc2)CC2CCC1N2C (stereo not given in full),-1.9,
COC(=O)C1=C(c2ccc(C(C)=O)cc2)C[C@@H]2CC[C@H]1N2C(=O)NCCNC(C)=O,3.36,
Cc1cc(/C=C2/C(=O)NC(=O)N(Cc3ccco3)C2=O)c(C)n1-c1ccc(C(=O)O)cc1,,15.8 µM (active)
Cc1cccc(N2C(=O)NC(=O)/C(=C\c3cnn(-c4ccccc4)c3)C2=O)c1,-3.83,
O=C1NC(=O)N(c2ccccc2)C(=O)/C1=C/c1ccc([N+](=O)[O-])s1,,17.8 µM (active)
CCN(CC)C(=O)Oc1ccc(NC(=O)N2CCOCC2)cc1,-2.49,
COC(=O)C1=C(c2ccc3ccccc3c2)C[C@@H]2CC[C@H]1N2C(=O)NCCO,11.1,
